Screening data deposited in PubChem BioAssay by University of Kansas High Throughput Screening Laboratory.
Many of the other results were omitted from the sample, so hits are more common in it than they were.
mHTT-CaM PPI inh – mutant huntingtin-calmodulin interaction inhibitors – biochemical, AlphaScreen, primary screen; P42858; inhibition, % at 15 µM; AlphaScreen His-mHTT/GST-CaM binding, luminescence; 190,000 tested, 3.6% active; AID 1671202, 2021
Pf apPOL inh – Pf-apPOL inhibitors, biochemical, fluorescence; Plasmodium falciparum apicoplast DNA polymerase (apPOL); Recombinant Pf-apPOL, molecular beacon fluorescence, 1.5 h; inhibition, % at 10 µM; 210,000 tested, 0.25% active
Numbers stand for hits; n = inactive; x = not tested or not shown. No stated cut-off is given here; in the data, active means inhibition above about 50%; inactive means the rest.

SMILES	mHTT-CaM PPI inh	Pf apPOL inh
Cc1nc(-c2cccc(NC(=O)c3cccc([N+](=O)[O-])c3)c2)cs1	n	n
COc1ccc(NC(=O)Cc2ccccc2[N+](=O)[O-])cc1OC	n	n
Cc1cccc(NC(c2ccccc2F)c2ccc3cccnc3c2O)n1 (centres undefined)	99	n
Cc1cccc(NC(=O)CN2C(=O)C(c3ccc(F)cc3)=NC23CCCC3)c1C	n	n
CN1/C(=C/C=C/c2ccc3ccccc3[n+]2C)C=Cc2ccccc21	100	n
CCCCc1ccc(NS(=O)(=O)Cc2ccccc2)cc1	n	n
CCc1cc(C(=O)Nc2ccc(F)c(F)c2)no1	n	n
O=C(CN(Cc1ccccc1)S(=O)(=O)c1ccc(F)cc1)Nc1ccc2c(c1)OCO2	n	n
O=C(Nc1cccc(NC(=O)c2ccncc2)c1)c1ccncc1	n	99
O=c1cc(CO)oc(C(Nc2ccccn2)c2cccc([N+](=O)[O-])c2)c1O (centres undefined)	n	n
O=C(c1cnccn1)N1CCN(c2cc(-n3cccn3)ncn2)CC1	n	n
OC(C#Cc1ccccc1)C#CC(O)(c1ccccc1)c1ccccc1 (centres undefined)	98	n
COc1cccc2c1OC1(CCCCC1)N1N=C(c3ccco3)CC21 (centres undefined)	n	n
Cc1nn(C)c2c(=O)n(CC(=O)NCc3ccc(F)cc3F)ccc12	n	n
CS(=O)(=O)N1CCN(C(=O)c2cc(-c3ccco3)[nH]n2)CC1	n	n
Cc1cccc(NC(=O)CN(c2cccc([N+](=O)[O-])c2)S(C)(=O)=O)c1C	n	n
Nc1c2c3c(c(Cl)ccc3[nH]c1=O)C(=O)c1ccccc1-2	n	n
CN(Cc1ccccc1)S(=O)(=O)c1ccc(F)c(C(=O)Nc2ccc(Cl)cc2Cl)c1	n	n
Cc1ccc2[nH]c3nc(NN)nnc3c2c1	n	n
O=C(CN1C(=O)C(c2ccccc2)=NC12CCCC2)Nc1cccc(Cl)c1	74	n
CCN(CC)c1ccc(Nc2nc(-c3c(C)nc4ccccn34)cs2)cc1	97	64
Cc1cccc(NC(=O)COc2c(C)cc(Cl)cc2Cl)n1	n	58.3
O=C1Nc2ccccc2Oc2cc([N+](=O)[O-])cc(Oc3ccc(Br)cc3)c21	n	n
COc1cc(S(=O)(=O)NCc2ccc3c(c2)OCO3)c(OC)cc1Br	n	n
Cc1cc(O)c2c(c1)OC(=Cc1cn(C)c3ccccc13)C2=O	72	n
SMILES	mHTT-CaM PPI inh	Pf apPOL inh
CCNC(=O)N1CCCC(c2cccc(C(=O)NCc3ccc(N(C)C)cc3)c2)C1 (centres undefined)	54	n
COC(=O)C1=C(N)Oc2c(oc(CO)cc2=O)C1c1ccc(Cl)c(Cl)c1 (centres undefined)	70	n
O=C(C1COc2ccccc2O1)N1CCn2cnnc2C1 (centres undefined)	n	n
CC(C(=O)N1C(C)CCCC1C)N1C(=O)c2ccccc2C1=O (centres undefined)	n	n
COc1ccc(Nc2c(Cl)cc(OC)cc2Cl)cc1	x	n
COc1ccc(NCc2ccccc2Br)cc1OC	73	n
Cc1nc(-c2cccc(NC(=O)C(c3ccccc3)n3cccc3)c2)cs1 (centres undefined)	67	n
CCC1=NN(C(=O)COc2ccccc2C)C(O)(C(F)(F)F)C1 (centres undefined)	n	n
COc1ccc(-c2nnc3n2CCN(Cc2scnc2C)C3)cc1	n	n
CCC(C)N1C(=O)c2ccccc2C1C(=O)NC1CCCCC1 (centres undefined)	n	n
O=[N+]([O-])c1ccc(Cl)cc1Sc1nc2ccccc2[nH]1	n	n
O=C(CN1C(=O)C(c2ccccc2)=NC12CCCC2)Nc1ccc(F)c(F)c1	n	n
O=C(NCc1cc(-c2cccs2)on1)c1ccccc1C(F)(F)F	n	n
COc1ccc(N2CC(CNC(=O)NC3CCCCC3)OC2=O)cc1 (centres undefined)	n	n
O=C1Nc2ccccc2Oc2cc([N+](=O)[O-])cc(Oc3ccc(Cl)cc3)c21	51.0	n
O=C(Nc1ccccc1)C1CCN(c2cnc(N3CCCCC3)nc2)CC1	n	n
COc1cc(CNc2ccc3cn[nH]c3c2)ccc1O	n	n
O=[N+]([O-])c1cc([N+](=O)[O-])c2cccnc2c1N1CCOCC1	n	n
CC(O)Cn1c2ccccc2c2cc(Cl)ccc21 (centres undefined)	n	n
Oc1ccc(CNc2ccc3cn[nH]c3c2)cc1	n	n
Fc1ccc(C2Oc3ccc(Cl)cc3C3CC(c4ccco4)=NN32)cc1F (centres undefined)	82	n
O=C(CN1C(=O)CC(c2ccccc2)=Nc2cccnc21)Nc1ccccc1Cl	n	65
COc1ccc(C(F)(F)F)cc1NC(=O)C1CCCN(c2ccc(-c3ccco3)nn2)C1 (centres undefined)	77.0	n
Cc1nn(-c2cccc(C(=O)O)c2)c(C)c1-c1cccc([N+](=O)[O-])c1	n	n
Cc1ccc2c(C)nc(N=C(N)N)nc2c1	n	n
SMILES	mHTT-CaM PPI inh	Pf apPOL inh
O=C1OC(c2ccccc2Br)=N/C1=C\c1ccco1	n	n
CCCCCCn1c(SCC(O)CO)nc2c1c(=O)[nH]c(=O)n2C (centres undefined)	n	n
Cc1ccc(S(=O)(=O)C(NC(=O)c2cccc(C)c2)C(Cl)(Cl)Cl)cc1 (centres undefined)	n	n
O=C(NCc1cccs1)c1cn(CC(O)c2ccccc2)nn1 (centres undefined)	n	n
CCn1ccc2sc(C)c(C(=O)N3CCCCC3)c2c1=O	n	n
Cc1nc2nc(SCC(=O)NCC3CCCO3)nn2c(C)c1Cc1ccccc1Cl (centres undefined)	n	n
COc1ccc(C2CC(c3ccc(Cl)cc3)Nc3nc(N)nn32)cc1OC (centres undefined)	n	n
O=C(OC1Cc2c(O)cc(O)cc2OC1c1cc(O)c(O)c(O)c1)c1cc(O)c(O)c(O)c1 (centres undefined)	x	54
COc1ccc(CNC(=O)C2CC(=O)N(CCc3c[nH]c4ccc(F)cc34)C2)cc1 (centres undefined)	n	n
Cc1ccnc(NC(c2cccnc2)c2ccc3ccc(C)nc3c2O)c1 (centres undefined)	76	n
CC1CCN(Cc2c(O)ccc3c2OC(=Cc2ccncc2)C3=O)CC1	n	n
O=C1NCC(CN(c2ccccc2)c2ccccc2)O1 (centres undefined)	83	n
Cc1ccc(C(=O)N2CCC(CCNS(=O)(=O)c3cccc4cccnc34)CC2)cc1	62	n
O=C(Cc1nc(-c2ccccn2)n[nH]1)Nc1ccc(Cl)cc1	68	n
COc1ccccc1Oc1coc2c3c(ccc2c1=O)OCN(C1CCS(=O)(=O)C1)C3 (centres undefined)	n	n
Cc1cccc(NCc2ccc([N+](=O)[O-])cc2)c1	n	n
Cc1ccc2cccc(SCc3nc(N)nc(Nc4ccccc4)n3)c2n1	61	n
COc1ccc(C2=N/C(=C\c3cccc(Cl)c3)C(=O)O2)cc1	n	n
COc1ccc(N2C(c3cc(OC)cc(OC)c3)=Cc3ccccc3C2CC(C)=O)cc1 (centres undefined)	n	n
O=[N+]([O-])c1ccccc1CN1CCCCCCC1	n	n
Nc1ccc(C(=O)Nc2ccccc2)c(N)c1	95	n
O=C(O)CCc1csc(NC(=O)c2ccc(=O)[nH]c2)n1	n	n
Cc1ccc(C(=O)CC(=O)c2ccccc2O)cc1	n	n
CCN(CC)c1ccc(C#N)cc1	x	n
O=C(Nc1ccc2c(c1)OCO2)N1CCC2(CC1)Nc1cc(F)ccc1-n1cccc12	68.2	n
COc1cccc(CN=Cc2[nH]c3ccc(Br)c(Cl)c3c2O)c1OC	n	n
CCOCCCNC(=O)c1cc2n(n1)CCCN(Cc1cccc(F)c1)C2=O	n	n
